Screening results: PubChem, The Scripps Research Institute Molecular Screening Center
TTR transcr act: TTR transcription activators in neuroblastoma reporter cells, primary screen, cell-based, luminescence, SH-SY5Y, TTR promoter Gaussia luciferase | 100% = recombinant luciferase protein wells | AID 1117267, 2014 | hit rate 1.3% among 92,000 | activation, % at 16.7 µM;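 active = activation above the mean of all tested compounds plus 3 SD, cut at about 9.5% in these data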;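 also: cells exposed to compounds for one day before reading; 0% = median of all test compound wells on the plate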
TTR inh HuH7: TTR promoter reporter inhibitors in hepatoma cells, counter-screen for TTR transcription activator project, cell-based, luminescence, HuH7 hepatoma; shares compounds with TTR transcr act; HuH7 TTR promoter-Gaussia luciferase reporter; inhibition, % at 16.7 µM; hit rate 4% among 1,100; AID 1117279, 2014;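 active = average inhibition above the solvent-only control wells' mean plus 3 SD, cut at about 15% in these data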;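 also: 0% = cells with DMSO only and 100% = cells with inhibitor control FD; inhibitors lower well luminescence so higher value means more inhibition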
TTR up confirm: TTR transcription activators, retest, confirmation, cell-based, luminescence, SH-SY5Y, triplicate | shares compounds with TTR transcr act | 1,100 tested, under 10 active | activation, % at 16.7 µM | SHSY5Y TTR promoter Gaussia luciferase; 100% = purified Lucia enzyme wells, no cells | AID 1117280, 2014;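 active = mean activation above a set limit taken from the earlier primary screen, cut at about 11% in these data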;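 also: 0% = DMSO-treated cells and 100% = recombinant Lucia luciferase without cells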
* hit, by the source's call. Many of the other results were omitted from the sample, so hits are more common in it than they were.

SMILES	TTR transcr act	others
COc1cccc(NC(=O)CN(C)C(=O)c2ccc(NS(=O)(=O)c3ccc(F)cc3)cc2)c1	0
O=C(COC(=O)COc1ccc2c(c1)CCC2)Nc1ccccc1C(F)(F)F	0
C/C(=N\OC(=O)c1ccc(F)cc1)c1ccc(F)c(F)c1	0
COC(=O)[C@]12C[C@H](CC(=O)NCc3cccc4ccccc34)C(=O)N(Cc3ccc4c(c3)OCO4)C1=C[C@H](C(C)C)O[C@@H]2C1CC1	0
CC1CCN(C(=O)CSc2nnc(-c3cccs3)o2)CC1	-1
COC(=O)C[C@H]1CC[C@@H]2[C@@H](COc3ccc(NS(=O)(=O)c4ccccc4Cl)cc3C(=O)N2C)O1	-2
COC(=O)[C@]12C[C@H](CC(=O)NCC3CCCCC3)C(=O)N(Cc3ccco3)C1=C[C@H](C1CCCC1)O[C@@H]2C	1
COC(=O)[C@@]12CCCCN1[C@H](c1ccc(SC3CCCCC3)cc1)[C@@H]1C(=O)N(C)C(=O)[C@@H]12	17*	TTR inh HuH7=7;TTR up confirm=-1
COC(=O)[C@]1(CC(C)C)N[C@H](c2ccc(-c3ccc(F)cc3)c(OC)c2)[C@@H]2C(=O)N(C)C(=O)[C@@H]21	13*	TTR inh HuH7=-11;TTR up confirm=0
CCOC(=O)c1ccccc1NC(=O)C=C(C)C	0
COc1ccc(-c2noc3c2-c2nc(C(C)C)sc2CC3)cc1	4
CCCCCCC(=O)NC1CCCCN(Cc2ccc(C)cc2)C1=O (stereo not drawn)	-1
O=c1[nH]c(=S)[nH]c2c1C(c1ccccc1)OC(C1CCCCC1)C2 (stereo not drawn)	3
COC(=O)[C@]12C[C@H](CC(=O)NCc3ccc(C)o3)C(=O)N(Cc3cccc4ccccc34)C1=C[C@H](C(C)C)O[C@@H]2C1CC1	-4
Cc1cccc(C)c1NC(=O)CN(C)C(=O)c1cccc(S(=O)(=O)N2CCN(c3ccccc3)CC2)c1	0
Cc1ccc(SCC(=O)NCCSCc2ccccc2)cc1	1
CCOC(=O)[C@H]1[C@H]2COc3ccccc3[C@@H]2N2C(=O)c3cc(Cl)ccc3NC(=O)[C@@]12C	3
CCOC(=O)N1CCN(C2CCCN(C(=O)c3ccccc3SC)C2)CC1 (stereo not drawn)	1
CCCCn1nc2cc(C(=O)N[C@H](C)C3CCCCC3)ccc2c1OCC	12*	TTR inh HuH7=-6;TTR up confirm=0
O=C(OCC#CCSc1nnc(-c2cccc3ccccc23)o1)c1ccc(C(F)(F)F)cc1	-1
O=C(NCc1ccccc1)O[C@H]1CC[C@@]23CCCN2C(=O)CCC[C@H]3C1	-1
CSc1nc(C)cc(SCC(=O)N/N=C/c2ccccc2)n1	0
Cc1nc(N2CCN(C(=O)C3CCCCC3)CC2)c2c3c(sc2n1)CCCC3	-2
O=C(NCCc1ccc2c(c1)OCO2)c1cc(-c2ccccc2)c(N2CCOCC2)s1	-2
COC(=O)CSc1nnc(-c2ccc(OC)c(OC)c2)o1	3
SMILES	TTR transcr act	others
Cc1cnc(NC(=O)CSc2nnc(-c3ccccc3)o2)s1	-2
COc1cc(CN(C2CC2)S(=O)(=O)c2ccccc2Br)cc(OC)c1	-2
O=C(NCc1cccs1)NC1CCCCC1	1
O=C(COc1ncnc2cc([N+](=O)[O-])ccc12)NC(=O)NC1CCCCC1	0
C/C(=N\NC(=O)c1cccs1)c1cccnc1	9.9*	TTR inh HuH7=-5;TTR up confirm=0
CC1CN(c2ccnc3cc(Cl)ccc23)CCN1C(=O)c1ccc(Cl)cc1 (stereo not drawn)	-2
N#Cc1ccc2nc3c(nc2c1)CCCC3	6
COc1ccc(/C=C/C(=O)C2CC2)cc1Cn1nc(C)c([N+](=O)[O-])c1C	-1
O=C(COc1ccc(Cl)cc1)NCc1nnc(SCC(=O)NCc2ccc3c(c2)OCO3)o1	-1
Cc1ccn2cc(-c3ccc(Br)cc3)nc2c1	-3
O=C(C[C@H]1C/C=C\CC[C@H](Cc2ccc(F)cc2)C(=O)OCCNC1=O)NCCO	1
Cn1c(NC(=O)c2ccc(Cl)s2)cc(=O)n(C)c1=O	-1
O=C(O)CCn1[nH]c(=O)ccc1=O	27*	TTR inh HuH7=-9;TTR up confirm=1
Cc1c(N(C)C(=O)c2ccc3c(c2)OCO3)c(=O)n(-c2ccccc2)n1C	-2
CN(c1ccccc1)S(=O)(=O)c1cccc(NC(=O)CSc2nnc(C3CC3)n2C)c1	2
CC(=O)Nc1cccc(-c2ccnc3c2CC(C(=O)Nc2cccc(NS(C)(=O)=O)c2)O3)c1 (stereo not drawn)	17*	TTR inh HuH7=-22;TTR up confirm=1
C[C@H](O)[C@@H]1C(=O)N2CCc3ccc(N4CCOCC4)cc3[C@@H]2C[C@@H]1N(C)C(=O)Nc1ccccc1	1
CCOC(=O)c1sc(NC(=O)c2ccc(S(=O)(=O)N3CCOCC3)cc2)nc1-c1ccccc1	-1
O=C1CCN(S(=O)(=O)c2cc(C(F)(F)F)ccc2Cl)CC1	-1
CCC(c1nc2ccccc2[nH]1)N(C(=O)Cc1cc(OC)cc(OC)c1)c1ccc(N2CCOCC2)cc1 (stereo not drawn)	2
O=C(NCCN1CCCOC1=O)C(=O)NCCN1CCCOC1=O	1
O=C(NCCc1ccccc1)c1cc(S(=O)(=O)N2CCCCC2)c[nH]1	15*	TTR inh HuH7=-2;TTR up confirm=-1
CN(C)c1cc(N/N=C/c2ccc(Cl)cc2)nc(N(C)C)n1	-4
CCC(C#Cc1ccccc1)N(C)C(N)=NC(=O)/C=C/c1ccccc1 (stereo not drawn)	-2
Cc1ccccc1CC(=O)N1CCN(S(=O)(=O)c2ccc(Cl)s2)CC1	-1
SMILES	TTR transcr act	others
CCCCCn1nnnc1C1(C)Cn2nccc2C(=O)N1Cc1ccco1 (stereo not drawn)	2
CCn1c(SCc2nc3ccccc3s2)nnc1-c1cccs1	15*	TTR inh HuH7=-23;TTR up confirm=0
Cc1ccnc2nc(C(=O)Nc3nc4ccccc4s3)nn12	5
CC(=O)N/C(=C\c1ccccc1)C(=O)N1CCOCC1	-2
COc1ccc(-n2nc(C(=O)NCC(=O)NCc3ccco3)c3ccccc3c2=O)cc1	0
CCCCn1nc2cc(C(=O)NCc3cc(C(F)(F)F)cc(C(F)(F)F)c3)ccc2c1OCC	1
Clc1ccc([C@H]2OC[C@@]3(CNCc4ccccc4)CS[C@H](c4ccc(Cl)cc4)N23)cc1	0
CNC12CCc3cc(OC)c(OC)c(c31)-c1cc3c(cc1C2)OCO3 (stereo not drawn)	0
CN(C)c1ccc(C(=O)NC2CCCCN(Cc3ccc(Cl)cc3)C2=O)cc1 (stereo not drawn)	0
CCOC(=O)c1cnc2cc(-c3ccc(Br)cc3)nn2c1C	2
Cc1ccc(/C=N/n2c(-c3ccncc3)n[nH]c2=S)cc1	1
CCOC(=O)[C@H]1[C@H]2COc3ccc(Cl)cc3[C@@H]2N2C(=O)c3cc(Br)ccc3NC(=O)[C@@]12C	16*	TTR inh HuH7=5;TTR up confirm=0
NC(=NCCc1ccccc1)NS(=O)(=O)c1cccs1	19*	TTR inh HuH7=-8;TTR up confirm=0
CCOC(=O)C1CCN(C(=O)/C=C/c2ccc(OC)cc2)CC1	1
C[C@H]1[C@H](NC(=O)c2ccc(Cl)c(C(F)(F)F)c2)CC[C@@]23CCCN2C(=O)CCC[C@@H]13	-1
CC(C)c1nc(C(N)=O)c2[nH]c(=O)n(-c3ccc(F)cc3)c2n1	9.8*	TTR inh HuH7=-8;TTR up confirm=-2
C#CCOCCOCCOCCNc1nc(N2CCN(C(=O)[C@H](CC(N)=O)n3cc([C@@H](N)CC(N)=O)nn3)CC2)nc(N2CCN(C(=O)[C@H](CC(N)=O)n3cc([C@@H](N)CC(N)=O)nn3)CC2)n1	14*	TTR inh HuH7=-4;TTR up confirm=0
CO[C@H]([C@H](C)/C=C/N(C)C=O)[C@@H](C)C(O)CC[C@H](C)[C@H](O)[C@H](C)[C@H]1OC(=O)/C=C/C(C)=C/C[C@H](O)C[C@@H]2C=CC[C@@H](C[C@H](OC)[C@@]3(CO3)[C@@H](OC)C[C@@H](OC)[C@@H]1C)O2 (stereo partly drawn)	-1
